# From PubChem BioAssay (Tox21)
# Records with an inconclusive call do not appear. Entries that show only a call come without a potency. A number with no mark means an inactive call. Active and inactive are the calls of the source. Unless noted, calls follow the shape of the dose curve; as a rule, active = well fitted curve in the direction sought with a large enough effect in the repeat runs; inconclusive = weak or mixed curves; inactive = no such curve, though single readings can be large; an effect the other way counts as inactive or inconclusive.
# Key:
# [1] = qHTS assay to identify small molecule that activate the aryl hydrocarbon receptor (AhR) signaling pathway - cell viability counter screen (AID 743086); also: nearly all actives have a fitted effect of over 45% in size; also: potency is read from the fitted curve at half-maximal effect;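 as to viability change, negative = cytotoxic: HepG2 liver cells carrying the AhR DRE luciferase reporter; series mostly up to about 70 µM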
# Summary of the method: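 Cytotoxicity counter screen: CellTiter-Fluor signal (30 min, 37 C) in 4000 HepG2 cells/well carrying the DRE-luciferase reporter, following 24 h compound exposure at 37 C.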
# [2] = qHTS assay to identify small molecule antagonists of the peroxisome proliferator-activated receptor gamma (PPARg) signaling pathway - cell viability counter screen (AID 743194); also: nearly all actives have a fitted effect of over 55% in size
# Summary of the method: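 Viability was measured as CellTiter-Glo luminescence in GeneBLAzer PPARg UAS-bla HEK293H cells. These cells had been exposed 17 h at 37 C to compounds together with rosiglitazone at 50 nM final, with the beta-lactamase readout taken in the same wells.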
# [3] = qHTS assay for small molecule agonists of the antioxidant response element (ARE) signaling pathway - cell viability counter screen (AID 743203; calls by dose curve; also: nearly all actives have a fitted effect of over 55% in size; also: potency is read from the fitted curve at half-maximal effect)
# Summary of the method: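 Measured in the same wells as the beta-lactamase ARE reporter, this read-out is CellTiter-Glo luminescence from HepG2 ARE-bla cells given compounds for 16 hrs.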
# [4] = qHTS assay for small molecule activators of the heat shock response signaling pathway - cell viability counter screen (AID 743209); also: nearly all actives have a fitted effect of over 50% in size
# Summary of the method: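 Same-well multiplex: after 2.5 h room-temperature incubation with LiveBLAzer B/G substrate and fluorescence reading, CellTiter-Glo reagent was added to HSE-bla HeLa cells that had received compound for 5 h at 37 C; luminescence read after 30 min.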
# [5] = qHTS assay for small molecule activators of the heat shock response signaling pathway (AID 743210; active = well fitted activation curve with a large enough effect in the signal ratio in the repeat runs, with a control signal flat, not every such curve was filed as active; the % refers to the signal ratio; also: series mostly up to about 63 µM)
# Summary of the method: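 Compound exposure lasted 5 h at 37 C in HeLa cells carrying a heat-shock-element-driven beta-lactamase reporter. Read-out: fluorescence intensity after 2.5 h room-temperature loading with LiveBLAzer B/G FRET substrate.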
# [6] = qHTS assay to identify small molecule agonists of the peroxisome proliferator-activated receptor delta (PPARd) signaling pathway - cell viability counter screen (AID 743211); also: nearly all actives have a fitted effect of over 55% in size; also: potency is read from the fitted curve at half-maximal effect
# Summary of the method: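 qHTS cell viability: PPARd-bla HEK293H; 17 h cpd, 37C; CellTiter-Glo, luminescence at 30 min RT.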
# [7] = qHTS assay to identify small molecule antagonists of the peroxisome proliferator-activated receptor delta (PPARd) signaling pathway - cell viability counter screen (AID 743213); also: nearly all actives have a fitted effect of over 50% in size
# Summary of the method: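 In this counter screen, HEK293H cells carrying a UAS-beta-lactamase reporter are co-treated with test compounds and 300 nM L165041 (final) for 17 h at 37 C; cell viability is quantified by CellTiter-Glo luminescence.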
# [8] = qHTS assay to identify small molecule agonists of the farnesoid-X-receptor (FXR) signaling pathway - cell viability counter screen (AID 743218); also: nearly all actives have a fitted effect of over 45% in size; also: potency is read from the fitted curve at half-maximal effect
# Summary of the method: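 Readout: CellTiter-Glo luminescence, 30 min RT, multiplexed after the FXR-bla FRET reading. HEK 293T FXR-UAS-bla cells received compound 5 h post-plating and were incubated 16 h at 37 C.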
# [9] = target: Vitamin D3 receptor (Homo sapiens) (UniProt P11473); assay: qHTS assay to identify small molecule agonists of the vitamin D receptor (VDR) signaling pathway (AID 743222; calls by dose curve)
# Summary of the method: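 Following 4 h attachment at 37C, VDR-bla cells (2,000 per well) received DMSO-dissolved compounds or controls. After 16 h incubation, LiveBLAzer B/G FRET substrate was added and fluorescence read 2 h later at room temperature.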
# [10] = target: Vitamin D3 receptor (Homo sapiens) (UniProt P11473); assay: qHTS assay to identify small molecule antagonists of the vitamin D receptor (VDR) signaling pathway (AID 743223; active = well fitted inhibition curve with a large enough effect in the signal ratio in the repeat runs, not every such curve was filed as active; the % refers to the signal ratio)
# Summary of the method: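 Reporter line VDR-bla; stimulus 1alpha,25-(OH)2 vitamin D3, 3 nM final; compound co-addition, 16 h 37C/5% CO2; LiveBLAzer B/G substrate 2 h RT; fluorescence intensity.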
# [11] = qHTS assay to identify small molecule agonists of the vitamin D receptor (VDR) signaling pathway - cell viability counter screen (AID 743224); also: nearly all actives have a fitted effect of over 50% in size; also: potency is read from the fitted curve at half-maximal effect; as to activity change, negative = cytotoxicity: series mostly up to about 63 µM
# Summary of the method: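 In parallel with the bla FRET readout, cytotoxicity toward VDR-bla cells after 16 h compound exposure was assessed by CellTiter-Glo, with luminescence recorded after a 30 min room-temperature incubation.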
# [12] = qHTS assay for small molecule agonists of the antioxidant response element (ARE) signaling pathway (AID 743202; active = well fitted activation curve with a large enough effect in the signal ratio in the repeat runs, not every such curve was filed as active; the % refers to the signal ratio)
# Summary of the method: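 After 16 hours of compound treatment at 37 C, HepG2 cells with a stably integrated ARE-driven beta-lactamase reporter were loaded 2 hours at room temperature with LiveBLAzer B/G FRET substrate and fluorescence intensity measured.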
# [13] = target: Peroxisome proliferator-activated receptor delta (Homo sapiens) (UniProt Q03181); assay: qHTS assay to identify small molecule agonists of the peroxisome proliferator-activated receptor delta (PPARd) signaling pathway (AID 743212; calls by dose curve;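 also: HEK293H cells with PPARd UAS beta-lactamase reporter GeneBLAzer system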)
# Summary of the method: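 Beta-lactamase reporter readout: a ratiometric FRET signal from the LiveBLAzer substrate after 2 h at room temperature. Compound exposure at 37 °C in PPARδ-bla HEK293H cells driven by an upstream activator sequence.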
# [14] = target: Peroxisome proliferator-activated receptor delta (Homo sapiens) (UniProt Q03181); assay: qHTS assay to identify small molecule antagonists of the peroxisome proliferator-activated receptor delta (PPARd) signaling pathway (AID 743215; active = well fitted inhibition curve with a large enough effect in the signal ratio in the repeat runs, not every such curve was filed as active; the % refers to the signal ratio;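 also: cells stimulated with agonist L165041 at 300 nM final during compound exposure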; also: potency is read from the fitted curve at half-maximal effect)
# Summary of the method: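 Fluorescence from cleaved LiveBLAzer B/G FRET substrate (2 h, room temperature) reports PPARd-driven beta-lactamase in HEK293H UAS-bla cells. Cells had been treated 17 h at 37 C with compound plus 300 nM final L165041.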
# [15] = target: Bile acid receptor (Homo sapiens) (UniProt Q96RI1); assay: qHTS assay to identify small molecule antagonists of the farnesoid-X-receptor (FXR) signaling pathway (AID 743217; active = well fitted inhibition curve with a large enough effect in the signal ratio in the repeat runs, not every such curve was filed as active; the % refers to the signal ratio)
# Summary of the method: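 FRET fluorescence after 2 h room-temperature LiveBLAzer loading gives the readout. Prior step: FXR-bla HEK 293T cells, seeded and incubated 5 h, received test compounds plus 50 uM final CDCA for 16 h at 37 °C.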
# [16] = target: Bile acid receptor (Homo sapiens) (UniProt Q96RI1); assay: qHTS assay to identify small molecule agonists of the farnesoid-X-receptor (FXR) signaling pathway (AID 743220; active = well fitted activation curve with a large enough effect in the signal ratio in the repeat runs, not every such curve was filed as active; the % refers to the signal ratio; also: potency is read from the fitted curve at half-maximal effect)
# Summary of the method: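 FXR-UAS-bla HEK 293T cells carrying a UAS-driven beta-lactamase reporter were plated for 5 h at 37C/5% CO2, then exposed to DMSO-dissolved Tox21 10K compounds for 16 h at 37C. A LiveBLAzer B/G FRET substrate was loaded for 2 h at room temperature before fluorescence reading.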
# [17] = qHTS assay to identify small molecule antagonists of the farnesoid-X-receptor (FXR) signaling pathway - cell viability counter screen (AID 743221; active = well fitted cell-killing curve with a large enough effect in the repeat runs, not every such curve was filed as active; also: nearly all actives have a fitted effect of over 50% in size)
# Summary of the method: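 After a 5 h settling period, FXR-bla HEK 293T cells receive compound and chenodeoxycholic acid (50 uM final) and incubate 16 h at 37 C; CellTiter-Glo luminescence, read after 30 min at room temperature, reports cell viability.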
# [18] = target: Peroxisome proliferator-activated receptor gamma (Homo sapiens) (UniProt P37231); assay: qHTS assay to identify small molecule antagonists of the peroxisome proliferator-activated receptor gamma (PPARg) signaling pathway (AID 743191; calls by dose curve; also: nearly all actives have a fitted effect of over 30% in size; also: potency is read from the fitted curve at half-maximal effect)
# Summary of the method: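 Beta-lactamase reporter under UAS control in HEK293H PPARg-bla cells; compound treatment 17 h at 37C. Read-out: fluorescence intensity after 1 h room-temperature incubation with LiveBLAzer B/G FRET substrate.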
# [19] = target: Peroxisome proliferator-activated receptor gamma (Homo sapiens) (UniProt P37231); assay: qHTS assay to identify small molecule agonists of the peroxisome proliferator-activated receptor gamma (PPARg) signaling pathway (AID 743094; active = well fitted activation curve with a large enough effect in the signal ratio in the repeat runs, not every such curve was filed as active; the % refers to the signal ratio)
# Summary of the method: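 Cell-based bla reporter, HEK293H background, PPARg-driven UAS. Pre-incubation 5 h, 37C, 5% CO2. Compound 17 h, 37C. Substrate 1 h RT; fluorescence.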
# Peroxisome proliferator-activated receptor delta (Homo sapiens), sequence (Q03181 whole entry, looked up): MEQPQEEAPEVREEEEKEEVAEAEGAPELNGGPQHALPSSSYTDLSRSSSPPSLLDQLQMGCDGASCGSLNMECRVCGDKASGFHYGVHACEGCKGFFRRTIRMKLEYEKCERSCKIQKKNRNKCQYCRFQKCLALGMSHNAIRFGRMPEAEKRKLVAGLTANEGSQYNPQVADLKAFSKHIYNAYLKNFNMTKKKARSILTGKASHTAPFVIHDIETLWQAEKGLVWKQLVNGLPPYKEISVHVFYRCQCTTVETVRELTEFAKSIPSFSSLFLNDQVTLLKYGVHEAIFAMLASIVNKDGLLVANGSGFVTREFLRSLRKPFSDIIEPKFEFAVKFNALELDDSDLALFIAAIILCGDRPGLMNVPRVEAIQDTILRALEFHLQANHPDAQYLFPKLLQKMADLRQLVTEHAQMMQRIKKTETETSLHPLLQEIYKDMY
# Bile acid receptor (Homo sapiens), sequence (Q96RI1 whole entry, looked up): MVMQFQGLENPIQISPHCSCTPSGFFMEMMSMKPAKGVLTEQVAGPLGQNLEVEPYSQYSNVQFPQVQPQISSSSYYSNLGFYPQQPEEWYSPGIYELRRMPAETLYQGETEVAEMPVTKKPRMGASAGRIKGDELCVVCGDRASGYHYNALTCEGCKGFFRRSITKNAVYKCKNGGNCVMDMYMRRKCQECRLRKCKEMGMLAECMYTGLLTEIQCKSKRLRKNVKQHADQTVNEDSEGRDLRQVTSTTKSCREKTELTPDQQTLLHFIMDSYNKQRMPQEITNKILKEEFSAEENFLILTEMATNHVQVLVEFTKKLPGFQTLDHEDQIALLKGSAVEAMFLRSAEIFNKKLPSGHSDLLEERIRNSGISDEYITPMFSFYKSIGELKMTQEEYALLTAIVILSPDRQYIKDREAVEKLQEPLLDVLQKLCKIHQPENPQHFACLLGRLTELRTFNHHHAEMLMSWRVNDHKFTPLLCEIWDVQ
# Vitamin D3 receptor (Homo sapiens), sequence (P11473 whole entry, looked up): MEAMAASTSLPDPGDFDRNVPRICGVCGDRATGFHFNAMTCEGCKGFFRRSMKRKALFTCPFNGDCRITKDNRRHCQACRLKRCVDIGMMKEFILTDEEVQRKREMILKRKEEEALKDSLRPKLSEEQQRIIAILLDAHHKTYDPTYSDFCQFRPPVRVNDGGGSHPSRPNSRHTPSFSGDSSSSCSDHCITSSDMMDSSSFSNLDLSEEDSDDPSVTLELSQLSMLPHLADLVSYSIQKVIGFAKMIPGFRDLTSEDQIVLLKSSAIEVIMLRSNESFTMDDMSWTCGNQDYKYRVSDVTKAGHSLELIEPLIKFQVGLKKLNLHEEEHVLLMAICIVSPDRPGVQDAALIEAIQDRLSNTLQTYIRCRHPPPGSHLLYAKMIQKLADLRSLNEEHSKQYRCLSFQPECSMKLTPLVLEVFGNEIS
# Peroxisome proliferator-activated receptor gamma (Homo sapiens), sequence (P37231 whole entry, looked up): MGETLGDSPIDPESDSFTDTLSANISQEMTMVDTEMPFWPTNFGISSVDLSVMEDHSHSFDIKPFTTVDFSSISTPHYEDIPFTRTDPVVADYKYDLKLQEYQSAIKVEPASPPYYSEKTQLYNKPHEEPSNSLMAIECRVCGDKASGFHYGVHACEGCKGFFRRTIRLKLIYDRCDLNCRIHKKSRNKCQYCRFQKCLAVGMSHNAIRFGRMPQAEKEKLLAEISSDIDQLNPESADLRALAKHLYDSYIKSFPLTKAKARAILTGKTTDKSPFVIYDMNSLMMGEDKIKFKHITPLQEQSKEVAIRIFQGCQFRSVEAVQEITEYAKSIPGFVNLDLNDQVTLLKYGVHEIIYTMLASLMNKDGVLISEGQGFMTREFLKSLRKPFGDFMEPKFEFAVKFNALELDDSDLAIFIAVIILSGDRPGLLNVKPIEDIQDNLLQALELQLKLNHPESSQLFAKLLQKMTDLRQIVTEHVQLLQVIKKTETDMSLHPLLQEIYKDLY
compound,measurement,setting,value
CC(C)O.CC(C)O.CCOC(=O)/C=C(\C)O.CCOC(=O)/C=C(\C)O.[Ti],Potency,[1],inactive
same,Potency,[2],inactive
same,Potency,[3],inactive
same,Potency,[4],inactive
same,Potency,[5],inactive
same,Potency,[6],inactive
same,Potency,[7],inactive
same,Potency,[8],inactive
same,Potency,[9],inactive
same,outcome,[10],inactive
same,Potency,[11],inactive
CCCCC,Potency,[1],inactive
same,Potency,[12],inactive
same,Potency,[3],inactive
same,Potency,[4],inactive
same,Potency,[5],inactive
same,Potency,[6],inactive
same,Potency,[13],inactive
same,Potency,[7],inactive
same,Potency,[14],inactive
same,Potency,[15],inactive
same,Potency,[8],inactive
same,Potency,[16],inactive
same,Potency,[17],inactive
same,Potency,[9],inactive
same,outcome,[10],inactive
same,Potency,[11],inactive
CCCCC1=NC2(CCCC2)C(=O)N1Cc1ccc(-c2ccccc2-c2nn[nH]n2)cc1,Potency,[1],inactive
same,Potency,[18],inactive
same,Potency,[3],inactive
same,Potency,[4],inactive
same,Potency,[5],inactive
same,Potency,[6],inactive
same,Potency,[13],inactive
same,Potency,[7],inactive
same,Potency,[14],inactive
same,Potency,[15],inactive
same,Potency,[16],inactive
same,Potency,[17],inactive
same,Potency,[9],inactive
COc1ccc(C(=O)c2ccc(OC)cc2O)c(O)c1,Potency,[1],inactive
same,Potency,[19],inactive
same,Potency,[3],inactive
same,Potency,[4],inactive
same,Potency,[5],inactive
same,Potency,[6],inactive
same,Potency,[13],inactive
same,Potency,[8],inactive
same,Potency,[17],inactive
same,Potency,[9],inactive
same,outcome,[10],inactive
CCN(CC)CCNc1ccc(CNC=O)c2sc3ccc(OC)cc3c(=O)c12,Potency,[1],5.45 µM (active)
same,Potency,[18],12.3 µM (active)
same,Potency,[3],48.6 µM (active)
same,Potency,[4],inactive
same,Potency,[5],inactive
same,Potency,[6],30.9 µM (active)
same,Potency,[13],inactive
same,Potency,[14],15.5 µM (active)
same,Potency,[8],4.9 µM (active)
same,Potency,[16],6.92 µM (active)
same,Potency,[9],inactive
same,Potency,[11],54.9 µM (active)
CC(=O)[O][Al][O]C(C)=O,Potency,[1],inactive
same,Potency,[2],inactive
same,Potency,[12],inactive
same,Potency,[3],inactive
same,Potency,[4],inactive
same,Potency,[6],inactive
same,Potency,[7],inactive
same,Potency,[8],inactive
same,Potency,[17],inactive
same,Potency,[11],inactive
CN(C)c1ccc(/C=C/c2ccc([N+](=O)[O-])cc2)cc1,"viability change, negative = cytotoxic",[1],24.5% [at 8.47 µM]
same,"activity change, negative = cytotoxicity",[2],9.25% [at 5.95 µM]
same,activation,[12],-18.5% [at 8.36 µM]
same,"viability change, negative = cytotoxic",[3],0.634% [at 8.36 µM]
same,"activity change, negative = cytotoxicity",[4],-1.13% [at 5.95 µM]
same,activation,[5],0.443% [at 5.95 µM]
same,"activity change, negative = cytotoxicity",[6],-8.61% [at 5.95 µM]
same,"viability change, negative = cytotoxic",[7],1.68% [at 6.26 µM]
same,"viability change, negative = cytotoxic",[8],-8.77% [at 5.95 µM]
same,activation,[16],-3.79% [at 5.95 µM]
same,"activity change, negative = cytotoxicity",[17],-0.888% [at 5.95 µM]
same,"activity change, negative = inhibition",[10],-22.2% [at 6.95 µM]
same,"activity change, negative = cytotoxicity",[11],-5.5% [at 5.95 µM]
CC(C)=CCC/C(C)=C/CC/C(C)=C/CO,Potency,[1],inactive
same,Potency,[19],inactive
same,Potency,[2],inactive
same,Potency,[3],inactive
same,Potency,[6],38.9 µM (active)
same,Potency,[7],inactive
same,Potency,[14],inactive
same,Potency,[8],inactive
same,Potency,[17],inactive
same,Potency,[9],inactive
same,Potency,[11],49 µM (active)
CC(=O)[O][Al],Potency,[1],inactive
same,Potency,[2],inactive
same,Potency,[12],inactive
same,Potency,[3],inactive
same,Potency,[4],inactive
same,Potency,[6],inactive
same,Potency,[7],inactive
same,Potency,[17],inactive
same,Potency,[11],inactive
Nc1c(CC(=O)O)cccc1C(=O)c1ccc(Br)cc1,Potency,[1],inactive
same,Potency,[2],inactive
same,Potency,[12],inactive
same,Potency,[4],inactive
same,Potency,[6],inactive
same,Potency,[7],inactive
same,Potency,[14],inactive
same,Potency,[15],inactive
same,Potency,[8],inactive
same,Potency,[16],inactive
same,Potency,[17],inactive
same,Potency,[11],inactive
Nc1cccc(S(=O)(=O)c2cccc(N)c2)c1,Potency,[1],inactive
same,Potency,[19],inactive
same,Potency,[2],inactive
same,Potency,[3],inactive
same,Potency,[4],inactive
same,Potency,[5],inactive
same,Potency,[6],inactive
same,Potency,[13],inactive
same,Potency,[14],inactive
same,Potency,[8],inactive
same,Potency,[17],inactive
same,Potency,[9],inactive
same,Potency,[11],inactive
